The panel holds about 83,000 compounds, 20% with a hit somewhere; the sample as a whole holds those more often.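 A percent growth of 40 corresponds to 60% growth inhibition; 0 means no net growth; -100 means all cells died. Active threshold: below 10.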 Calls of active or inactive are those of the source.
Experiments:
Assay in all cases: NCI-60 one-dose screen, 48 h (100 = growth as untreated, 0 = no growth, -100 = all killed)
SR leukemia = details: 10 µM unless noted
RPMI-8226 leukemia = details: 10 µM unless noted
OVCAR-8 ovarian = details: 10 µM unless noted
OVCAR-5 ovarian = details: 10 µM unless noted
OVCAR-4 ovarian = details: 10 µM unless noted
SK-OV-3 ovarian = details: 10 µM unless noted
IGROV1 ovarian = details: 10 µM unless noted
OVCAR-3 ovarian = details: 10 µM unless noted
HS 578T breast = details: 10 µM
NCI/ADR-RES ovarian = details: 10 µM unless noted
BT-549 breast = details: 10 µM unless noted
MDA-MB-435 melanoma = details: 10 µM unless noted
SW-620 colon = details: 10 µM unless noted
MCF7 breast = details: 10 µM unless noted
HCT-116 colon = details: 10 µM unless noted
HCC-2998 colon = details: 10 µM unless noted
T-47D breast = details: 10 µM unless noted
KM12 colon = details: 10 µM unless noted

Measured: growth

CC(=O)c1nn(-c2ccccc2)/c(=N\N=C\c2coc3ccc(F)cc3c2=O)s1
inactive: SR leukemia 96.2% | RPMI-8226 leukemia 91.9% | OVCAR-8 ovarian 107% | OVCAR-5 ovarian 110% | OVCAR-4 ovarian 108% | SK-OV-3 ovarian 98.9% | IGROV1 ovarian 87.2% | OVCAR-3 ovarian 111% | HS 578T breast 95.1% | NCI/ADR-RES ovarian 104% | BT-549 breast 105% | MDA-MB-435 melanoma 103% | SW-620 colon 98.7% | MCF7 breast 90.3% | HCT-116 colon 96% | HCC-2998 colon 111%

CCCCn1c(-c2ccc(F)cc2)nc2cc(OC)c(OC)cc2c1=O
inactive: SR leukemia 34.4% | RPMI-8226 leukemia 40.2% | OVCAR-8 ovarian 109% | OVCAR-5 ovarian 108% | OVCAR-4 ovarian 112% | SK-OV-3 ovarian 120% | IGROV1 ovarian 79.4% | OVCAR-3 ovarian 106% | HS 578T breast 101% | NCI/ADR-RES ovarian 93.9% | T-47D breast 89.1% | MDA-MB-435 melanoma 101% | SW-620 colon 98.3% | MCF7 breast 88.2% | HCT-116 colon 67.3% | HCC-2998 colon 103% | KM12 colon 95.8%

CC(=O)N[C@@H](CCC(N)=O)C(=O)O
inactive: SR leukemia 104% | RPMI-8226 leukemia 107% | OVCAR-8 ovarian 98.8% | OVCAR-5 ovarian 111% | OVCAR-4 ovarian 111% | SK-OV-3 ovarian 96.7% | IGROV1 ovarian 84.9% | OVCAR-3 ovarian 102% | HS 578T breast 81.7% | NCI/ADR-RES ovarian 98.9% | T-47D breast 107% | BT-549 breast 118% | SW-620 colon 94.1% | MCF7 breast 98.8% | HCT-116 colon 96.3% | HCC-2998 colon 99.5% | KM12 colon 103%

C=C(CN1CC=CCC1)[C@@H]1CC[C@]2(C(=O)OC)CC[C@]3(C)[C@H](CC[C@@H]4[C@@]5(C)CC[C@H](OC(C)=O)C(C)(C)[C@@H]5CC[C@]43C)[C@@H]12
inactive: SR leukemia 69.4% | RPMI-8226 leukemia 50% | OVCAR-8 ovarian 103% | OVCAR-5 ovarian 118% | OVCAR-4 ovarian 91.3% | SK-OV-3 ovarian 103% | IGROV1 ovarian 91.8% | OVCAR-3 ovarian 92.5% | HS 578T breast 109% | NCI/ADR-RES ovarian 107% | BT-549 breast 85.6% | MDA-MB-435 melanoma 90.7% | SW-620 colon 102% | MCF7 breast 88.2% | HCT-116 colon 86.7% | HCC-2998 colon 108% | KM12 colon 78.6%

CCOc1cccc(/C=N/NC(=O)c2ccc(Nc3ccnc(C(F)(F)F)c3)cc2)c1O
active: RPMI-8226 leukemia -23.6% | IGROV1 ovarian -9.15% | T-47D breast 3.07% | MCF7 breast -1.78% | HCT-116 colon 7.55%
inactive: SR leukemia 68.7% | OVCAR-8 ovarian 24.7% | OVCAR-5 ovarian 13.9% | OVCAR-4 ovarian 31.3% | SK-OV-3 ovarian 10.9% | OVCAR-3 ovarian 24.6% | HS 578T breast 11.3% | NCI/ADR-RES ovarian 49.3% | BT-549 breast 14.6% | SW-620 colon 32.1% | HCC-2998 colon 35.3% | KM12 colon 24.8%

O=C1OC(c2ccc(-c3ccccc3)cc2)=C/C1=C/c1c(Cl)cccc1Cl
inactive: SR leukemia 69.6% | RPMI-8226 leukemia 84.1% | OVCAR-8 ovarian 105% | OVCAR-5 ovarian 91.7% | OVCAR-4 ovarian 89.8% | SK-OV-3 ovarian 96.7% | IGROV1 ovarian 95.4% | OVCAR-3 ovarian 97.1% | HS 578T breast 85.6% | NCI/ADR-RES ovarian 99.3% | T-47D breast 91.3% | MDA-MB-435 melanoma 104% | SW-620 colon 95.9% | MCF7 breast 76% | HCT-116 colon 63% | HCC-2998 colon 102% | KM12 colon 94.1%

CN1CCN(Cc2ccc(NC(=O)c3cncc(C#Cc4ncc5cnccn45)c3)cc2C(F)(F)F)CC1
inactive: SR leukemia 50.8% | RPMI-8226 leukemia 44.3% | OVCAR-8 ovarian 70% | OVCAR-5 ovarian 35.1% | OVCAR-4 ovarian 41.3% | SK-OV-3 ovarian 42.8% | IGROV1 ovarian 42.2% | OVCAR-3 ovarian 69.6% | HS 578T breast 52.2% | NCI/ADR-RES ovarian 92.7% | BT-549 breast 63.7% | MDA-MB-435 melanoma 39.3% | SW-620 colon 22% | MCF7 breast 36% | HCT-116 colon 16.6% | HCC-2998 colon 43.1% | KM12 colon 13.2%

COc1cc(C2C=C(C)N=C3SC=NN32)cc(OC)c1OC (configuration not stated)
inactive: SR leukemia 102% | RPMI-8226 leukemia 98.9% | OVCAR-8 ovarian 92% | OVCAR-5 ovarian 91.6% | OVCAR-4 ovarian 103% | SK-OV-3 ovarian 111% | IGROV1 ovarian 118% | OVCAR-3 ovarian 116% | HS 578T breast 106% | NCI/ADR-RES ovarian 104% | T-47D breast 109% | BT-549 breast 141% | MCF7 breast 98.9% | HCT-116 colon 111% | HCC-2998 colon 102% | KM12 colon 107%

Cc1[nH]n(C(=O)c2ccncc2)c(=O)c1N=Nc1ccc(O)c(C(=O)O)c1
inactive: SR leukemia 10.1% | RPMI-8226 leukemia 51.5% | OVCAR-8 ovarian 115% | OVCAR-5 ovarian 123% | OVCAR-4 ovarian 109% | SK-OV-3 ovarian 108% | IGROV1 ovarian 94.7% | OVCAR-3 ovarian 105% | HS 578T breast 96.2% | NCI/ADR-RES ovarian 110% | T-47D breast 132% | MDA-MB-435 melanoma 126% | SW-620 colon 105% | MCF7 breast 109% | HCT-116 colon 75.3% | HCC-2998 colon 117% | KM12 colon 104%

COC(=O)C(CCC(=O)CCl)N1C(=O)c2ccccc2C1=O (configuration not stated)
inactive: OVCAR-8 ovarian 59.2% | OVCAR-5 ovarian 79.3% | OVCAR-4 ovarian 72.9% | SK-OV-3 ovarian 113% | IGROV1 ovarian 27.2% | OVCAR-3 ovarian 19.2% | HS 578T breast 85.3% | NCI/ADR-RES ovarian 83.5% | BT-549 breast 55.7% | MDA-MB-435 melanoma 35.2% | MCF7 breast 26.2% | HCT-116 colon 25% | HCC-2998 colon 89.4% | KM12 colon 101%
active: SR leukemia 8.24% | RPMI-8226 leukemia -8.21%

COc1ccc(C2CC(c3cccc(Nc4ccnc5cc(Cl)ccc45)c3)=NN2c2ccc(Cl)cc2)cc1 (configuration not stated)
inactive: SR leukemia 69.7% | RPMI-8226 leukemia 42.6% | OVCAR-8 ovarian 56.6% | OVCAR-5 ovarian 84.4% | OVCAR-4 ovarian 95.9% | SK-OV-3 ovarian 94.7% | IGROV1 ovarian 99.1% | OVCAR-3 ovarian 74.2% | HS 578T breast 90.5% | T-47D breast 40.6% | BT-549 breast 56.7% | MDA-MB-435 melanoma 30.6% | SW-620 colon 30.7% | MCF7 breast 65% | HCT-116 colon 66.3% | KM12 colon 22.2%
active: HCC-2998 colon 7.59%

C[C@@H](C[C@H](CC1CC1)c1ccccc1)c1ccc2ccccc2c1
inactive: SR leukemia 106% | RPMI-8226 leukemia 98.8% | OVCAR-8 ovarian 106% | OVCAR-5 ovarian 107% | OVCAR-4 ovarian 96.1% | SK-OV-3 ovarian 117% | IGROV1 ovarian 101% | OVCAR-3 ovarian 113% | HS 578T breast 108% | NCI/ADR-RES ovarian 105% | BT-549 breast 106% | MDA-MB-435 melanoma 102% | MCF7 breast 108% | HCT-116 colon 98.6% | HCC-2998 colon 101% | KM12 colon 103%

CCCN(CCC)CC(O)COc1ccccc1C(=O)Nc1ccccc1 (configuration not stated)
inactive: SR leukemia 28.7% | RPMI-8226 leukemia 71.4% | OVCAR-8 ovarian 84.3% | OVCAR-5 ovarian 115% | OVCAR-4 ovarian 85% | SK-OV-3 ovarian 67.4% | IGROV1 ovarian 113% | OVCAR-3 ovarian 50.3% | HS 578T breast 80.9% | T-47D breast 97.1% | BT-549 breast 87.1% | SW-620 colon 36.9% | MCF7 breast 79.9% | HCT-116 colon 50.6% | HCC-2998 colon 79.6% | KM12 colon 48.3%
active: MDA-MB-435 melanoma -21.1%

Cc1ccc(Nc2nc(NCCO)c3ccccc3n2)cc1C
active: OVCAR-8 ovarian 9.74% | SK-OV-3 ovarian -0.684% | OVCAR-3 ovarian -9.61% | MDA-MB-435 melanoma -35.8% | KM12 colon 9.68%
inactive: SR leukemia 19% | RPMI-8226 leukemia 19.7% | OVCAR-5 ovarian 25.6% | OVCAR-4 ovarian 50.6% | IGROV1 ovarian 20.2% | HS 578T breast 36.1% | T-47D breast 55.9% | BT-549 breast 37.7% | SW-620 colon 13.5% | MCF7 breast 24.4% | HCT-116 colon 16.5% | HCC-2998 colon 11.6%

O=C(NCC(c1ccsc1)N1CCCCCC1)c1ccc(C(F)(F)F)cc1 (configuration not stated)
inactive: SR leukemia 85.8% | RPMI-8226 leukemia 88.8% | OVCAR-8 ovarian 102% | OVCAR-5 ovarian 106% | OVCAR-4 ovarian 94.6% | SK-OV-3 ovarian 109% | IGROV1 ovarian 96.8% | OVCAR-3 ovarian 103% | HS 578T breast 102% | T-47D breast 91.7% | BT-549 breast 99.8% | MDA-MB-435 melanoma 91.8% | SW-620 colon 96.6% | MCF7 breast 94.5% | HCT-116 colon 88.9% | HCC-2998 colon 102% | KM12 colon 76.8%

COc1ccc(C2=NN(C=O)C(c3ccc(OS(=O)(=O)c4ccc(C)cc4)c(OC)c3)C2)cc1 (configuration not stated)
inactive: SR leukemia 23.5% | RPMI-8226 leukemia 40.3% | OVCAR-8 ovarian 59.6% | OVCAR-5 ovarian 89.9% | OVCAR-4 ovarian 40.5% | SK-OV-3 ovarian 84.3% | IGROV1 ovarian 79.1% | OVCAR-3 ovarian 60.8% | HS 578T breast 60.1% | T-47D breast 40.3% | BT-549 breast 46.4% | MDA-MB-435 melanoma 14.1% | SW-620 colon 48.3% | MCF7 breast 40.2% | HCT-116 colon 45.8% | HCC-2998 colon 74.1% | KM12 colon 54.5%

COc1cccc(NC(=O)[C@H](C(C)C)n2c(=O)[nH]c3ccccc3c2=O)c1
inactive: SR leukemia 95.8% | RPMI-8226 leukemia 98.6% | OVCAR-8 ovarian 96.9% | OVCAR-5 ovarian 108% | OVCAR-4 ovarian 105% | SK-OV-3 ovarian 101% | IGROV1 ovarian 113% | OVCAR-3 ovarian 109% | HS 578T breast 110% | T-47D breast 91.1% | BT-549 breast 102% | MDA-MB-435 melanoma 108% | SW-620 colon 103% | MCF7 breast 98.2% | HCT-116 colon 113% | HCC-2998 colon 96.3% | KM12 colon 104%

O=[N+]([O-])c1cccc(N=C(Nc2cccc([N+](=O)[O-])c2)c2ccccc2)c1
inactive: SR leukemia 70.4% | RPMI-8226 leukemia 58.2% | OVCAR-8 ovarian 93.4% | OVCAR-5 ovarian 99.9% | OVCAR-4 ovarian 84.7% | SK-OV-3 ovarian 107% | IGROV1 ovarian 84.4% | OVCAR-3 ovarian 88.2% | HS 578T breast 97.9% | NCI/ADR-RES ovarian 75.6% | BT-549 breast 82% | MDA-MB-435 melanoma 78.4% | SW-620 colon 101% | MCF7 breast 68.9% | HCT-116 colon 58.1% | HCC-2998 colon 93.2% | KM12 colon 84.2%
